HTT-AS promoter: Primary qHTS for Identification of Small Molecule Activators of Huntingtin-Antisense Promoter Activity. HEK293 HTT-AS promoter firefly luciferase reporter, 24 h; response scale: percent change from vehicle, -100% = no light. Potency, µM (top dose mostly 57.5 µM), without a hit: at the highest dose activity change, positive = activation, hits mostly activators. 48,000 compounds, 0.24% hits. AID 1508624, 2021; further: nearly all actives have a fitted effect of over 55% in size
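Luminescence was read after Dual-Glo reagent and a 10 min room-temperature incubation. Values were normalized to vehicle (0% activity) and zero RLU (-100% activity). Reporter HEK293 cells had been exposed to compounds (up to 57.5 uM final) for 24 h.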
NTMT1 inhibitor: Primary qHTS for Inhibitors of N-terminal methyltransferase 1 (NTMT1): MTaseGlo Assay; 59,000 compounds, 2.5% hits; NTMT1 MTase-Glo SAH luminescence, purified enzyme; AID 1645870, 2021; Potency, µM (titrated, usually from 114 µM), for the others: at the highest dose activity change, negative = inhibition, most hits filed as inhibitors;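 further: plate controls were DMSO vehicle for no effect and no enzyme for full effect; nearly all actives have a fitted effect of over 65% in size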
Target sequence (Q9BV86 whole entry, looked up): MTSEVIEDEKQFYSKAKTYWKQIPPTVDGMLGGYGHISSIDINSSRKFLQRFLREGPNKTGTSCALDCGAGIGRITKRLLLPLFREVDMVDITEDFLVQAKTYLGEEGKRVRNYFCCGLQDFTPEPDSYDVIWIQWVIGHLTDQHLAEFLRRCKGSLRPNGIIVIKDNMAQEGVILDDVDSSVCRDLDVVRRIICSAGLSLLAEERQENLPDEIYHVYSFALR
HTT promoter inh: Primary qHTS for Identification of Small Molecule Inhibitors of Huntingtin Promoter Activity | Potency, µM (top dose mostly 57.5 µM), for the others: at the top dose activity change, negative = inhibition, actives largely listed as inhibitors | AID 1508623, 2021 | 48,000 compounds, 0.93% hits | HEK293 HTT promoter firefly luciferase reporter, 24 h; further: nearly all actives have a fitted effect of over 50% in size
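HEK293 luciferase promoter-reporter cells (2,500/well) plated 24 h, then compounds added at up to 57.5 uM final for 24 h at 37 °C. Firefly luminescence by Dual-Glo, normalized to vehicle (0%) and zero RLU (-100%).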
An asterisk follows results filed as active; ? = inconclusive; . = no result given; ! = repeats disagree; [ ] = remark or other dose. The sample as a whole holds a higher share of hits than the screen did. The call rests on the fitted dose curve; in most records, active means well fitted curve in the direction sought with a large enough effect; inconclusive means small, poorly fitted or top-dose-only effect, or another doubt; inactive means no such curve, though single readings can be large; an effect the other way counts as inactive or inconclusive. Potency means the concentration at half of the fitted maximal effect.

SMILES	HTT-AS promoter	NTMT1 inhibitor	HTT promoter inh
COc1ccc(-n2c(SCC#N)nc3sc4c(c3c2=O)CCCC4)cc1	.	8%[57.5 µM]	.
Cc1ccccc1NS(=O)(=O)c1ccc2c(c1)NC(=O)CCS2	-26%	8%	-22%
Oc1cccc(-c2c3nc(c(-c4cccc(O)c4)c4ccc([nH]4)c(-c4cccc(O)c4)c4nc(c(-c5cccc(O)c5)c5ccc2[nH]5)CC4)C=C3)c1	-27%	22µM*	?
CC(=O)c1cccc(NC(=O)c2noc3c2CSc2ccccc2-3)c1	1.4µM*	3%	52%
CC(C)c1ccc(NC(=O)Cn2c(=O)oc3cc(S(=O)(=O)N4CCCC4)ccc32)cc1	-48%	0%	14µM*
CC(O)/C=C/C1(O)C(C)C(O)C(O[C@@H]2O[C@H](CO)[C@@H](O)[C@H](O)[C@H]2O)CC1(C)C (stereo not given in full)	.	0%[29.8 µM]	.
CCC(=O)N1CCc2cc(Br)cc(S(=O)(=O)N3CCCC(C(=O)Nc4ccc(OC)cc4OC)C3)c21 (stereo not given)	-11%	89µM*	-1%
Cc1ccc(NS(=O)(=O)c2cccc(C#N)c2)c2[nH]cc(C#N)c12	.	13%	.
CC1CCN(S(=O)(=O)c2ccc3c(c2)N(CC(=O)N2CCN(c4ccccc4)CC2)C(=O)CO3)CC1	-32%	89µM*	-24%
CN(C)CCCNC(=O)c1ccc(-c2cnc3c(O)cccc3c2)cc1	.	-12%[57.5 µM]	.
CCOC(=O)c1nn(-c2ccccc2)c(=O)c2c(N)scc12	.	50µM*	.
CC1Cc2cc(S(=O)(=O)NCc3ccccc3)ccc2N1C(=O)C1CCC1 (stereo not given)	-30%	?	?
COc1cc2ccccc2cc1C(=O)Nc1cc(-c2nc3ccccc3o2)ccc1C	14%	-6%	17%
O=C(O)c1ccc(NC(=O)c2ccc(Br)c(S(=O)(=O)N3CCCC3)c2)cc1	-16%	-5%	-8%
O=c1cc(-c2ccccc2)oc2ccccc12	?	100µM*	39%[116 µM]
CC(C)Oc1ccc(-c2ccc(=O)n(CC(=O)NCCc3ccccc3)n2)cc1	.	11%	.
COc1cc(N2CCC(N3CCN(C)CC3)CC2)ccc1Nc1ncc(Cl)c(Nc2ccccc2P(C)(C)=O)n1	.	0%	.
CCc1ccc(CN(Cc2cn[nH]c2-c2ccc(OC)cc2)C(=O)Nc2ccc(Br)cc2)cc1	-58%	3%	14µM*
COc1ccc(C(=O)Nc2noc3ccccc23)cc1	?	11µM*	-10%
CCCCOC(=O)c1cccc(NC(=O)c2cc3ccccc3o2)c1	-52%	1%	10µM*
O=C1Nc2ccccc2C(O)(c2ccccc2)C1O (stereo not given)	.	7%[57.5 µM]	.
CC(=O)Nc1sc2c(c1-c1ccc3nsnc3c1)CCNC2	.	7%	.
O=C(Nc1onc2c1CCCC2)c1ccc(Cl)cc1	?	-6%	62%
Fc1ccc(CN2CCc3nc(N4CCN(c5ccccc5F)CC4)ncc3C2)c(F)c1	-28%	-5%	-47%
COc1ccc(S(=O)(=O)Nc2cc(-c3csc(C#N)c3)ccc2C)cc1	.	-1%	.
CN[C@H](C(=O)N[C@H](C(=O)N(C)[C@H](/C=C(\C)C(=O)O)C(C)C)C(C)(C)C)C(C)(C)c1ccccc1	.	7%[57.5 µM]	.
O=C1CCCC2=C1C(c1cccc(C(F)(F)F)c1)N=C(Nc1nc3ccccc3o1)N2 (stereo not given)	.	20%	.

Compound activity (PubChem BioAssay)
